# This is a sample that favours compounds with a hit; in the whole collection about 5.7% have one here.
# HT1080-NT tox – qHTS for induction of synthetic lethality in tumor cells producing 2HG: qHTS for the HT-1080-NT fibrosarcoma cell line. hit rate 1.6% among 360,000. Potency, µM (doses to about 46.1 µM), without a hit: at the top dose activity, negative = less viability, usual class: cytotoxic. HT-1080-NT fibrosarcoma viability, CellTiter-Glo ATP luminescence, 48 h;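 also: NT is the 2HG producing partner of a matched IDH1 knockdown line; 0% = DMSO-treated cells and -100% = media-only wells without cells; nearly all actives have a fitted effect of over 55% in size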
#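 Viability by CellTiter-Glo luminescence after 48 h compound exposure at 37C of HT-1080-NT cells (750/well, RPMI, 5% FBS). % activity scaled between DMSO wells and medium-only wells, then curve-fitted and categorized by curve class.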
# KB-V1 MDR tox – qHTS assay for MDR1-selective chemotherapeutics: Primary screen using the drug-selected MDR subline cells KB-V1. Potency, µM (doses to about 46.1 µM), hits mostly cytotoxic. KB-V1 MDR cells viability, CellTiter-Glo, 72 h. hit rate 3.4% among 400,000; also: nearly all actives have a fitted effect of over 60% in size
#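 Cells of the MDR subline KB-V1 are plated, dosed with compound at multiple concentrations, and incubated 72 h at 37 degrees C; CellTiter-Glo is then added and luminescence read after 10 min.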
# HT1080 IDH1KD tx – qHTS for induction of synthetic lethality in tumor cells producing 2HG: qHTS for the HT-1080-IDH1KD cell line. HT-1080 IDH1 knockdown viability, ATP luminescence, 48 h. Potency, µM (series often up to 46.1 µM), for inactives: at the top dose activity, negative = toxicity, actives largely listed as cytotoxic. hit rate 2% among 360,000. AID 686971, 2013;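 also: 0% = DMSO wells and -100% = cell-free medium wells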
#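 % activity derives from luminescence (CellTiter-Glo), normalised to DMSO and no-cell wells. HT-1080-IDH1KD cells, 750/well, had 48 h compound exposure at 37 °C.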
# KB-3-1 tox – qHTS assay for MDR1-selective chemotherapeutics: Primary screen using the parental adenocarcinoma cell KB-3-1 | hit rate 1.4% among 400,000 | Potency, µM (doses to about 46.1 µM), actives largely listed as cytotoxic | KB-3-1 viability, CellTiter-Glo ATP luminescence, 72 h; also: nearly all actives have a fitted effect of over 60% in size
#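 Here the drug-naive KB-3-1 line serves as comparator for MDR sub-line selectivity; cells received compound titrations, 72 h at 37 °C, then CellTiter-Glo readout.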
# * = called active by the depositor; i = inactive; ? = inconclusive; . = no result given; ! = not confirmed by another sample. Calls follow the shape of the dose curve; as a rule, active = well fitted curve in the direction sought with a large enough effect; inconclusive = small, poorly fitted or top-dose-only effect, or another doubt; inactive = no such curve, though single readings can be large; an effect the other way counts as inactive or inconclusive. Unless noted, % is scaled to controls: 0 for no effect and ±100 for the full control effect; potency is read from the fitted curve at half-maximal effect.
SMILES,HT1080-NT tox,KB-V1 MDR tox,HT1080 IDH1KD tx,KB-3-1 tox
O=C(c1ccc(Br)cc1)c1cc([N+](=O)[O-])ccc1N1CCOCC1,5.2µM*,4.6µM*,5.8µM*,i
Cc1ccc(-n2ncc3c(SCc4cccc(C)c4)ncnc32)cc1,?,i,?,i
Cn1c(=O)c2cc(NC(=O)NCc3ccccc3)ccc2n1C/C=C/c1ccccc1,8.2µM*,i,8.2µM*,?
CC[C@]12c3[nH]c4ccc(Cl)cc4c3CCN1C(=O)[C@@H](CC(=O)NCC13CC4CC(CC(C4)C1)C3)C[C@@H]2C(=O)N1CCN(C(=O)c2ccco2)CC1,?,?,18µM*,?
COc1cccc(CNC(=O)CCn2c(=O)c3cccn3c3cccnc32)c1,?,18µM*!,11%,i
CCOC(=O)COc1ccc2nsnc2c1Cl,-4%,i,-6%,i
COc1cccc(/C=C/C(=O)c2cccc([N+](=O)[O-])c2)c1OC,23µM*,?,?,i
O=C(/C=C/c1ccccc1)CCN1CCCCC1,?,26µM*,?,?
N#CC1=C(N)Oc2cc(N)ccc2C1c1ccccc1F (stereo unspecified),15µM*,7.3µM*,16µM*,?
O=C(c1ccccc1)c1ccc(N2CCOCC2)c(F)c1,12%,21µM*,-2%,i
CCCCCCCCCn1ccc(=N)cc1,?,16µM*,15µM*,0.52µM*
O=C1CCCN1c1ccc(S(=O)(=O)NCCc2ccc(Cl)cc2)cc1,-18%,18µM*,?,i
Cc1ccccc1C(=O)Nc1ccc(S(=O)(=O)N2CCC(c3nc4ccccc4s3)CC2)cc1,.,i,.,i
NC(COCc1ccccc1)c1csc(Nc2ccc(C(=O)c3ccccc3)cc2)n1 (stereo unspecified),18µM*,i,?,i
CCOC(=O)C1CCN(C(c2cccc(F)c2)c2c(O)cc(C)n(CCOC)c2=O)CC1 (stereo unspecified),.,i,.,i
O=C(Nc1ccccc1)C1CCN(C(=O)c2ccco2)CC1,20%,i,16%,i
O=C(C[n+]1ccccc1Br)c1ccc(Cl)cc1,.,i,.,i
CCN(CC)c1ccc(N)cc1,8.2µM*,i,15µM*,?
C=C1NN(CC2CC2)C(=O)N1c1ccc(OCc2ccccc2)cc1,.,i,.,i
C#CCN(C[C@H]1[C@H](OC(=O)NCC2CCCCC2)[C@H](OC(=O)NCC2CCCCC2)C[C@@H](C(=O)OC)[C@H]1C(=O)OC)S(=O)(=O)c1ccc(C)cc1,0%,i,-1%,i
COc1cc(OC)c(NC(=O)C(Cc2ccccc2)NS(=O)(=O)c2cccc3nsnc23)cc1Cl (stereo unspecified),.,i,.,i
O=C(Cc1cccs1)Nc1nc(-c2ccc(F)c(F)c2)cs1,-7%,?,-6%,?
Cc1ccc(-n2nnnc2SCC(=O)NCCC2=CCCCC2)c(C)c1,2%,21µM*,-1%,i
CC(C)OC(=O)CSc1nnc(-c2ccccn2)n1-c1ccccc1,11%,i,0%,i
Cc1cc(C)n2nc(SCc3nnc(SCc4ccccc4)s3)nc2n1,0%,13µM*,-8%,i
SMILES,HT1080-NT tox,KB-V1 MDR tox,HT1080 IDH1KD tx,KB-3-1 tox
COCCn1c(SCC(=O)N2CCC(C)CC2)nc2ccccc2c1=O,8%,i,2%,i
O=C1C=C(NCc2ccncc2)CC(c2ccccc2)C1 (stereo unspecified),-2%,i,-1%,i
CN1C(C(=O)NCc2ccco2)CC2Cn3c(nc4cc(Cl)c(Cl)cc43)C21 (stereo unspecified),-5%,i,-2%,i
Cc1ccc(CNC(=O)c2cccc(Nc3nc4ccccc4n4nnnc34)c2)cc1,.,?,.,i
Cc1c(N=C2C=CC(=O)c3ccccc32)c(=O)n(-c2ccccc2)n1C,21µM*,i,18µM*,i
CC(=O)N(C1=C(Cl)C(=O)c2ccccc2C1=O)C1CCCCC1,4.1µM*,?,2.9µM*,?
O=S(=O)(Nc1ccc(F)cc1Cl)c1ccc(-c2cnc(C3CC3)o2)cc1,1.2µM*,1.5µM*,?,1.2µM*
O=C(Nc1cccc2ncccc12)c1ccc(-c2ccc(Br)cc2)o1,?,10µM*,?,i
Cc1ccc(N=CC2=C(O)CC(c3ccco3)CC2=O)cc1 (stereo unspecified),3%,?,1%,i
CCOC1=C2CN(S(=O)(=O)c3ccc(C)cc3)[C@H](c3ccccc3)C[C@@H]2N(S(=O)(=O)c2ccc(C)cc2)[C@H](c2ccccc2)C1,26%,i,16%,i
COc1ccc(C(=O)Nn2c(SCC(=O)N3CCC(C)CC3)nc3ccccc3c2=O)cc1,?,5.2µM*,?,i
CCOC(=O)c1cc([N+](=O)[O-])sc1NC(=O)c1ccc(S(=O)(=O)N2CC3(C)CC2CC(C)(C)C3)cc1 (stereo unspecified),5%,?,-10%,4.6µM*
CCCCOC(=O)c1ccc(Nc2ncnc3[nH]ncc23)cc1,.,i,.,i
CC1(C)N=C(N)N=C(N)N1c1cccc(C(=O)O)c1,13%,i,-2%,i
O=C(NC1CCCCC1)C(c1cccnc1)N(C(=O)CCl)c1cccc(Cl)c1 (stereo unspecified),5.2µM*,21µM*,1.8µM*,23µM*
CCOc1cc(C2C3=C(CCCC3=O)Nc3ccc4ncccc4c32)ccc1O (stereo unspecified),?,i,?,13µM*
CN(C)c1ccc(/C=C/c2sc3ccccc3[n+]2Cc2ccccc2)cc1,.,?,.,i
COc1ccccc1NC(=O)N1CCC(C(=O)c2ccc(F)cc2)CC1,20%,21µM*,-4%,i
COc1cc(C(=O)N2CCCC(c3cc(C(=O)NCc4ccccc4)no3)C2)cc(OC)c1C (stereo unspecified),3%,i,0%,i
Cc1ccc(NC(=O)Cn2cc3c(n2)CCC(C)C3)cc1C (stereo unspecified),.,i,.,i
O=C(C1CCN(Cc2ccc(F)cc2)CC1)N(CCc1ccccc1)Cc1ccccc1,-30%,i,-28%,16µM*
CCc1ccc2[nH]c(=O)c(CN(CCN(CC)CC)C(=O)NC3CCCCC3)cc2c1,16µM*,i,?,?
O=C(CSc1nccn1Cc1ccccc1)NCc1ccccc1Cl,.,i,.,i
Cc1nc2cc(N3CCCCC3)c(NC(=O)c3ccncc3)cc2c(=O)n1Cc1ccccc1,3.7µM*,i,5.2µM*,i
COc1ccc(-c2cn(-c3ccc(C)c(C)c3)c(=S)[nH]2)cc1OC,-4%,i,-1%,i
CCn1c(SCC(=O)N2CCC(C)CC2)nnc1-c1ccccc1O,.,i,.,i

# Screening results deposited in PubChem BioAssay by National Center for Advancing Translational Sciences (NCATS).
